# Experimental data taken from PubChem BioAssay (NCATS).
# Inconclusive results are not listed. A call without a number means that no potency is given here. A number with no mark means an inactive call. Calls of active or inactive are those of the source. Calls come from the whole dose curve; as a rule, active = well fitted cell-killing curve with a large enough effect; inconclusive = small, poorly fitted or top-dose-only effect, or effect the other way; inactive = flat fitted curve, though single readings scatter.
# Test system: PA-1
# Test: Primary qHTS to identify gynecologic anti-cancer compounds using libraries of approved drugs and bioactive compounds (AID 1345084); note: nearly all actives have a fitted effect of over 55% in size
# Conditions: Gynecologic cancer cell panel viability, ATPlite luminescence, 48 h; series mostly up to 57.5 µM
# In short: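 Cytotoxicity screen measuring ATP content by luciferase luminescence. Each compound is applied at five concentrations for 48 h at 37 C with 5% CO2.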
SMILES,Potency,"activity change, negative = cytotoxicity"
CC(C)CC(=O)n1cc(C(N)=O)c(=O)cc1C(O)c1ccccc1 (stereo not given),inactive,–
CC(C)C(C#N)O[C@@H]1O[C@H](CO[C@@H]2OC[C@](O)(CO)[C@H]2O)[C@@H](O)[C@H](O)[C@H]1O (stereo not given in full),inactive,–
COc1ccc(/C=C/C(=O)O[C@H]2[C@@H]3C=CO[C@@H](O[C@@H]4O[C@H](CO)[C@@H](O)[C@H](O)[C@H]4O)[C@@H]3[C@@]3(CO)O[C@@H]23)cc1O,inactive,–
C=C1CC23CC1(O)CCC2C1=CC2OC(=O)C(C)(C2O)C1C3C(=O)O (stereo not given),inactive,–
COc1cc(/C=C/C(=O)OC[C@H]2O[C@H](O[C@]3(CO)O[C@H](CO)[C@@H](O)[C@@H]3O)[C@H](O)[C@@H](O)[C@@H]2O)cc(OC)c1O,inactive,–
C(#Cc1cccc(CN2CCOCC2)c1)CCN1CCCCC1,inactive,–
COc1cc(C)c(C(=O)O[C@H]2[C@@H](O)[C@H](n3ccc(=O)[nH]c3=O)O[C@@H]2CO)c(OC)c1,inactive,–
C[C@@]12C[C@]3(O)O[C@H](O1)[C@]1(COC(=O)c4ccccc4)[C@H]3C[C@@]12O[C@@H]1O[C@H](COC(=O)c2ccccc2)[C@@H](O)[C@H](O)[C@H]1O,inactive,–
C[C@@H]1O[C@@H](O[C@H]2[C@H](O)[C@@H](C(=O)O)O[C@@H](O[C@H]3CC[C@@]4(C)C(CC[C@]5(C)C4CC=C4C6CC(C)(C)CC[C@]6(C(=O)O)CC[C@]45C)C3(C)C)[C@@H]2O[C@@H]2O[C@H](CO)[C@@H](O)[C@H](O)[C@H]2O)[C@H](O)[C@H](O)[C@H]1O (stereo not given in full),–,-11.5% [at 11.6 µM]
CC(=O)N1CCN(NC(=O)c2ccc(F)cc2)CC1,inactive,–
